In PubChem BioAssay (NCATS):
Inconclusive results are not listed. The source made the active and inactive calls. The call rests on the fitted dose curve; in most records, active means well fitted inhibition curve with a large enough effect; inconclusive means small, poorly fitted or top-dose-only effect, or effect the other way; inactive means no such curve, though single readings can be large or run the other way.

Experiment: High Content Imaging Cell-Based qHTS for Inhibitors of the mTORC1 Signaling Pathway in MEF Cells (AID 2667);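 further: Tsc2-/- p53-/- MEFs stably re-expressing wild-type Tsc2 exposed 24 h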
Settings: series mostly up to 38.3 µM
Description: NIH Molecular Libraries Probe Production Centers Network [MLPCN]
NIH Chemical Genomics Center [NCGC]
Assay Submitter (PI): Blenis, John; Hoffman, Greg; Harvard University
NCGC Assay Overview: The mammalian target of rapamycin (mTOR) is an intracellular serine/threonine kinase Aberrant regulation of mTOR signaling plays a causative role in a number of human diseases, including cancer, benign tumors such as lymphangioleiomyomatosis (LAM) and Tuberous Sclerosis Complex (TSC), and metabolic diseases such as diabetes and obesity. This project aims to identify inhibitors of ribosomal protein S6 (rpS6) phosphorylation. The phosphorylation of rpS6 is a key event downstream of mTOR activation. The assay uses a phospho-specific antibody of phospho-rpS6 to detect inhibitors of mTOR activation. Mutations in the Tsc1 and Tsc2 genes are the underlying genetic lesions responsible for TSC, causing constitutive activation of the mTORC1 pathway and leading to profound effects on cell metabolism. Aberrant metabolism in cancer has recently received significant attention as a target to develop therapeutic agents in the treatment of cancer.1 As Tsc2-/- cells have lost the ability to respond to energy and growth factor deprivation, these cells are unable to properly down regulate cellular biosynthetic processes in response to metabolic stress, and are thus extremely sensitive to glucose deprivation-induced death.2 A central goal of this project is to explore the unique cell survival and metabolic properties of cells with Tsc1 or Tsc2 by screening for compounds that selectively target the Tsc2-/- MEFs by screening both Tsc2-/- and WT MEF cell lines. We hope to better understand these aspects of TSC physiology in order to exploit them for therapeutic benefit.
NCGC IN Cell Assay Protocol:
For quantitative high throughput analysis of mTORC1 signaling, we developed a cell-based assay for immuno-fluorescence based detection of rpS6 phosphorylation on the Acumen Explorer that will be used a platform for the primary small molecule screen. Mouse embryonic fibroblasts (MEFs) are cultured in 1536-well plates using DMEM + 10% FBS. Twenty-four hrs after plating, test compounds (solubilized in DMSO) are delivered and incubated with the cells for 24 hrs at 37 degree Celsius. Following the incubation, media with compound is aspirated and the cells are fixed in 4% paraformaldehyde (PFA) containing PBS + 0.2% TX-100. Next, PFA is aspirated, cells are washed two times with PBS plus 0.2% TX-100 and the cells are blocked for 1 hr at room temperature (blocking buffer: LiCOR Blocking Buffer plus 0.2% TX-100). This is followed by aspiration and staining with Alexa-488 conjugated-phospho-rpS6 Ser235/236 antibody for 2 hours at room temperature (Cell Signaling Technology # 4803, 1:50 dilution in blocking buffer). Cells are washed two times with PBS plus 0.2% TX-100, and stained with 10 uM propidium iodide (PI) for 20-25 minutes for cell number measurement (1:500 dilution of Hoescht staining is also added for IN Cell imaging). Active wells which are selected (based on Acumen results) are imaged on the IN Cell 1000 (GE Healthcare) using the D360/40X and HQ480/40X excitation filters for the Hoechst and Alexa-488 cytoplasmic stains, respectively. The fluorescence emission filters used were HQ460/40M and HQ535/50M for the Hoechst and Alexa-488 cytoplasmic stains, respectively. The normalized phospho-S6 staining is calculated as the ratio of […] for the single concentration rapamycin control ([…] nM) and DMSO columns. […] Inhibition of the pathway is defined based on the normalized phospho-S6 intensity in rapamycin treated cells. Each treatment is reported as the % positive cells in the well, where thresholds are defined by selecting wells with the highest and lowest signal and differentiating between the % non-active and % active populations. […]

Which outcome does the source give for `COc1ccc2c(c1OC)C(=O)O[C@H]2[C@@H]1c2cc3c(cc2CCN1C)OCO3` here?
The outcome was “inactive”.

Which outcome does the source give for `CC(C)(C)NCC(O)c1ccccc1Cl` (stereo not given) here?
The outcome was “inactive”.

For `CC(C)c1cccc(C(C)C)c1O`, which outcome is on record?
The outcome was “inactive”.

With `O=P1(N(CCCl)CCCl)NCCCO1` (stereo not given) as the compound, how does the outcome read?
Its outcome is “inactive”.

Which outcome does the source give for `CCC1(c2ccc(N)cc2)CCC(=O)NC1=O` (stereo not given) here?
Its outcome is “inactive”.

With `CC(NC(C)(C)C)C(=O)c1cccc(Cl)c1` (stereo not given) as the compound, how does the outcome read?
Its outcome is “inactive”.

For `C=C(C)[C@H]1CN[C@H](C(=O)O)[C@H]1CC(=O)O`, which outcome is on record?
Its outcome is “inactive”.

Which outcome does the source give for `O=c1[nH]oc2c1CCNC2` here?
The outcome was “inactive”.

For `CCCCC/C=C\C/C=C\C/C=C\C/C=C\CCCC(=O)NCC(=O)O`, which outcome is on record?
The outcome was “inactive”.

For `O=C(CCCN1CCC2(CC1)C(=O)NCN2c1ccccc1)c1ccc(F)cc1`, which outcome is on record?
The outcome was “inactive”.

For `CC(C)N(CCC(C(N)=O)(c1ccccc1)c1ccccn1)C(C)C` (stereo not given), which outcome is on record?
Its outcome is “inactive”.

For `NCCc1ccc(O)cc1`, which outcome is on record?
Its outcome is “inactive”.

With `Cc1ncsc1CCCl` as the compound, how does the outcome read?
The outcome was “inactive”.

Which outcome does the source give for `CN1C(=O)CCS(=O)(=O)C1c1ccc(Cl)cc1` (stereo not given) here?
Its outcome is “inactive”.

For `O=C(O)CCCc1ccc(N(CCCl)CCCl)cc1`, which outcome is on record?
Its outcome is “inactive”.
